Results: PubChem BioAssay (NCATS)
Inconclusive results are not listed. Unmarked numbers belong to inactive results. The source made the active and inactive calls. Calls come from the whole dose curve; as a rule, active = well fitted inhibition curve with a large enough effect; inconclusive = small, poorly fitted or top-dose-only effect; inactive = flat fitted curve, though single readings scatter.

molecular target: Calcium and integrin-binding protein 1 (Homo sapiens) (UniProt Q99828); test: Primary qHTS for Identification of Calcium Integrin Binding Protein 1 (CIB1) Competitor (AID 1508620); details: CIB1-GST / FITC-alphaIIb peptide fluorescence polarization; series mostly up to 114 µM; activity change, negative = inhibition: at the top concentration;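 for activity change, negative = inhibition: GST tagged CIB1 binding a fluorescein labelled alphaIIb integrin peptide tracer; top concentration of the series differs between compounds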
Sequence (Q99828 whole entry, looked up): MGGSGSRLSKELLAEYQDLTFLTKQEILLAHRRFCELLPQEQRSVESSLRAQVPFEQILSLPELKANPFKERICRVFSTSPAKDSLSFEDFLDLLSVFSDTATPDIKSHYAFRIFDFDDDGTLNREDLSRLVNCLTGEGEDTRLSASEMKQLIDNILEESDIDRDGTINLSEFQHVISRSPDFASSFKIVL
Procedure, shortened: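 CIB1-GST (1 uM final) and compound incubated 15 min at room temperature before adding FITC-alphaIIb peptide tracer (100 nM final). Competition for binding read by fluorescence polarization (ex 480, em 540) after another 15 min at room temperature.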
% is set by controls: 0 for no effect and ±100 for the full control effect; potency is the fitted concentration of half-maximal effect.

| SMILES | activity change, negative = inhibition | Potency |
| --- | --- | --- |
| COc1ccc(-c2ccc3ncnc(NCc4ccc(C)o4)c3c2)cc1OC | 5.1% | – |
| c1nc(NCc2ccc3c(c2)OCO3)c2cc(-c3ccoc3)ccc2n1 | 9.37% | – |
| Fc1cc(Nc2nc(-c3ccncc3)nc3ccccc23)ccc1OCC(F)(F)F | 2.76% | – |
| COc1cccc(-c2ccc3ncnc(NCc4cccc(F)c4)c3c2)c1 | 3.98% | – |
| O=S(=O)(c1ccccc1)N1CCN(c2nc(C3CC3)nc3ccccc23)CC1 | 2.33% | – |
| NC(=O)c1cccc(-c2noc(-c3ccccc3C(F)(F)F)n2)c1 | -2.25% | – |
| COc1ccc(C(=O)Nc2ccc(-c3nc4ccccc4[nH]3)cc2)cc1C(F)(F)F | 3.33% | – |
| O=C1c2ccccc2NC(c2ccc(-c3ccc(-c4ccccc4)cc3)o2)N1O (centres undefined) | -12.7% | – |
| Cc1noc(C)c1-c1ccc2ncnc(NCc3cc(F)cc(F)c3)c2c1 | -1.05% | – |
| Cc1cc2c(s1)c1cnn(Cc3c(Cl)cccc3Cl)c(=O)c1n2C | 9.2% | – |
| CCc1cccc(CC)c1OCc1cc(C2Nc3ccccc3C(=O)N2Cc2ccco2)ccc1OC (centres undefined) | 1.8% | – |
| O=C(Cc1ccccc1)Nc1nnc(-c2ccncc2)s1 | 2.43% | – |
| N#Cc1cccc(Nc2ncc(-c3cccc4ccccc34)o2)c1 | 4.15% | – |
| Cc1ccc(-c2ccnn(CC(=O)N(C)C(C)c3ccco3)c2=O)cc1 (centres undefined) | -10.3% | – |
| Cc1cc(NCc2ccc(-c3cccnc3)cc2)nc(-c2ccccc2C(C)C)n1 | 4.93% | – |
| CC(C)(C)CNc1ncnc2ccc(-c3ccc(C(=O)O)o3)cc12 | -12.2% | – |
| Cc1ccc(OCCn2c(CCNC(=O)c3cc(F)cc(F)c3)nc3ccccc32)cc1 | -7.19% | – |
| Oc1ccc(/C=C/c2ccccc2F)c2cccnc12 | -4.89% | – |
| CCc1nn2c(=O)cc(NC3CNC3)nc2s1 | 0.892% | – |
| COc1cc(OC)cc(-c2nnc3n2N=C(c2ccccc2OC)CS3)c1 | -0.382% | – |

| SMILES | activity change, negative = inhibition | Potency |
| --- | --- | --- |
| Fc1cnc(-c2ccccc2C(F)F)nc1NCc1ccc(-c2ccn[nH]2)cc1 | -0.0787% | – |
| N#Cc1nc(-c2cccc3ccccc23)oc1NC1CNC1 | -4.65% | – |
| NC(=O)C1CCN(c2nc(-c3ccc(F)cc3)cs2)CC1 | 10.7% | – |
| Cc1cc2c(s1)c1cnn(Cc3ccc4ccccc4c3)c(=O)c1n2C | 1.5% | – |
| Cc1c(C(=O)OCC2CCCC2)[nH]c2c1C(=O)CC(c1ccco1)C2 (centres undefined) | 4.49% | – |
| O=S(=O)(NCc1ccccc1)c1ccc(O)c2ncccc12 | -12.7% | – |
| Cc1ccc(-c2ccc(=O)n(CC(=O)N(C)C3CCCCCC3)n2)cc1 | -0.875% | – |
| CC(C)N1CCc2c(sc(NC(=O)Cc3ccccc3)c2-c2nc3ccccc3s2)C1 | – | 28.2 µM (active) |
| Cc1nnc(-c2ccccc2[N+](=O)[O-])n1CCCn1ccnc1 | 1.14% | – |
| Cc1cc2c(s1)c1cnn(Cc3ccccc3Cl)c(=O)c1n2C | 4.23% | – |
| COc1ccc(N2Cc3cccc(C(=O)O)c3C2=O)cc1OC | -0.408% | – |
| Fc1c(-c2ccc3ncnc(NCc4cccs4)c3c2)ccc2c1OCO2 | 4.89% | – |
| N#Cc1ccc(OC2=NS(=O)(=O)c3ccccc32)cc1 | 0.726% | – |
| COc1cccc(C2N=C(Nc3nc4ccccc4o3)NC3=C2C(=O)CCC3)c1 (centres undefined) | -13.4% | – |
| O=C(Nc1ccc(Cl)c(S(=O)(=O)N2CCOCC2)c1)c1ccc(S(=O)(=O)N2CCOCC2)cc1 | 1.09% | – |
| O=C(/C=C/c1cccs1)Nc1cccc([S+](=O)([O-])Nc2ccccc2F)c1 | – | inactive |
| O=C(Nc1ccc(Cl)c(Cl)c1)Nc1nnc(-c2cccnc2)s1 | 2.97% | – |
| Cc1ccc(CNc2ncnc3ccc(-c4ccc(C(=O)N(C)C)o4)cc23)o1 | -6.37% | – |
| Cc1cnc(-c2ccccc2C(C)C)nc1NCC1CCN(c2cccnc2)CC1 | 31.2% | – |
